PubChem BioAssay AID1851 (National Center for Advancing Translational Sciences (NCATS), 2009)
In all, about 16,000 compounds went through this assay and about 5,700 (36%) were called active. Another 24% or so got no clear call; they are omitted. The list shows a part of the results. Unmarked numbers belong to inactive results. The call rests on the fitted dose curve; in most records, active means well fitted curve in the direction sought with a large enough effect; inconclusive means small, poorly fitted or top-dose-only effect, or effect the other way; inactive means no such curve, though single readings can be large or run the other way.

What follows are molecules tested against Cytochrome P450 1A2 (Homo sapiens) (UniProt P05177) (assay: Cytochrome panel assay with activity outcomes). Details: recombinant CYP, pro-luciferin dealkylation, luminescence, p450-cyp1a2; series mostly up to 57.1 µM; activity, negative = inhibition: at the top concentration.
On the % scale 0 is the no-effect control and ±100 the full control effect.

Sequence of Cytochrome P450 1A2 (Homo sapiens) (P05177 whole entry, looked up): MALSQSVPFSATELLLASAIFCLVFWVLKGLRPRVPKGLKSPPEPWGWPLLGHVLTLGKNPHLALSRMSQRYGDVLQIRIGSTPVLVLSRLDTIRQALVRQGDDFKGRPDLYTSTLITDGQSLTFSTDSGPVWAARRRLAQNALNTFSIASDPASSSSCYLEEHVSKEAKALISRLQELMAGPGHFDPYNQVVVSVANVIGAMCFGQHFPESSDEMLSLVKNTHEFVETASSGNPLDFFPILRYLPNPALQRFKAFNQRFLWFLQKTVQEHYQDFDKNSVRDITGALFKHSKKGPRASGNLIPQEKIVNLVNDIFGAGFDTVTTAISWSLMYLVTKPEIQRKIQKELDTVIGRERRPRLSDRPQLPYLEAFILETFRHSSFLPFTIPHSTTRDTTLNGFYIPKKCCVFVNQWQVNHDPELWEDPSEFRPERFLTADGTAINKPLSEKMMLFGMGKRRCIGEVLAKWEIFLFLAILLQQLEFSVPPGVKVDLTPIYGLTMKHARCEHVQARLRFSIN

SMILES	AC50	activity, negative = inhibition
COCC(=O)N1CCC2(CC1)CCN(C(c1ccccc1)c1ccccc1)CC2	–	5.84%
OC(COc1ccc(OCC(O)CN2CCCCCC2)cc1)CN1CCCCCC1 (centres undefined)	–	4.84%
CCN(Cc1ccccc1)Cc1cccc([N+](=O)[O-])c1	5.01 µM (active)	–
CCC(C)NC(=O)CCS(=O)(=O)c1ccc(Br)s1 (centres undefined)	–	-4.87%
CCN1C(=O)c2cccc3c(NC(=O)c4cccc(N5C(=O)CCC5=O)c4)ccc1c23	–	-15.9%
Cc1ccnc(NS(=O)(=O)c2ccc(N=[N+]=[N-])cc2)n1	–	-6.01% [at 11.4 µM]
CC[N+](C)(CC)CCC[n+]1c(-c2ccccc2)c2cc(N)ccc2c2ccc(N)cc21	12.6 µM (active)	–
CC(=O)NCCNc1cc(-c2ccccc2C)ncn1	15.8 µM (active)	–
COc1ccc2c(Cl)c(-c3nnco3)sc2c1	0.794 µM (active)	–
NC(=O)C1CCN(C(=O)CN2C(=O)c3ccccc3S2(=O)=O)CC1	–	1.85%
CC1=NN(C(=O)c2ccncc2)C(=O)[C@@H]1N=Nc1ccc2ccccc2c1	0.158 µM (active)	–
c1ccc(CNc2ccnc(-c3cccnc3)n2)cc1	0.251 µM (active)	–
Cc1cccc(CSc2cccc3cccnc23)c1	2 µM (active)	–
CCOCCCn1cnc2c([nH]c3cc(OC)ccc32)c1=O	2 µM (active)	–
C=CCN1C(=NC(=O)CC)SC2CS(=O)(=O)CC21 (centres undefined)	–	-14%
Cc1c(-c2ccc(O)cc2)nn(-c2ccc(O)cc2)c1-c1ccc(OCCN2CCCCC2)cc1	12.6 µM (active)	–
CC(=O)Nc1nonc1NC(=O)c1ccc(C(C)(C)C)cc1	1 µM (active)	–
Cc1ccc(/C=C/c2ccc(=O)n(Cc3ccc(Cl)cc3Cl)n2)cc1	10 µM (active)	–
O=C(Nn1cnc2ccccc2c1=O)c1ccc(F)cc1Cl	–	-11.4%
Cc1ccccc1NC1=C(C(=O)c2ccccc2)N(C)S(=O)(=O)c2ccccc21	–	-7.47%
CCOC(=O)CSc1nc(-c2ccccc2)nc2ccccc12	0.501 µM (active)	–
O=C(O)/C=C\c1ccc(O)c(O)c1	–	0.538% [at 25.6 µM]

SMILES	AC50	activity, negative = inhibition
CCn1c(SCC(=O)OC)nnc1C1CCCCC1	–	-14.9%
CN1CCN(c2ncc3nc(-c4ccccc4)c(=O)n(Cc4ccc(F)cc4)c3n2)CC1	–	-20%
CCOc1cc(C)ccc1OCc1nnc(SCC(=O)c2cccc([N+](=O)[O-])c2)n1CC	–	-13%
O=C(Nc1cccc(F)c1)N1CC2(CCN(C(=O)c3csnn3)CC2)C1	–	-1.09%
CC1CC(C)CN(CCCNC(=O)C2CCCN(c3nnc(N4CCCC4=O)s3)C2)C1 (centres undefined)	–	-3.41%
Cc1ccc(NC(=O)CN2C(=O)N/C(=C/c3ccc(C)o3)C2=O)cc1	–	2.74%
CCCN1C(=O)C2(/C(=C(\O)c3ccc4c(c3)OCCO4)C(=O)C(=O)N2CCCOC)c2ccccc21 (centres undefined)	–	8.66%
OC[C@@H]1O[C@@H](n2cnc3c(NC4CCCC4)ncnc32)[C@@H](O)[C@H]1O	–	-3.56%
CCOC(=O)Nc1nc(-c2ccccc2)c(C)s1	0.2 µM (active)	–
CCSc1c(C(=O)NC)ccc2c1C(=O)c1ccccc1C2=O	0.316 µM (active)	–
CCN1CCCC1Cn1cnc2c([nH]c3ccc(C)cc32)c1=O (centres undefined)	15.8 µM (active)	–
COc1cccc(-c2ccc3ncnc(NCc4cccnc4)c3c2)c1	0.251 µM (active)	–
CCCCN1C2=NCCCN2c2ccccc21	25.1 µM (active)	–
CC(=O)c1cnc2c(C(=O)O)cnn2c1C	–	2.54%
N[C@@H](Cc1ccccc1)C(=O)O	–	-14% [at 11.4 µM]
CCc1ccc(C(=O)COC(=O)c2cccc(N3C(=O)c4c(C)nc5ccccc5c4C3=O)c2)cc1	–	-14.4%
CC(C)c1ccccc1-n1c(SCC(=O)N2CCN(c3ccccc3)CC2)nnc1-c1cccnc1	–	-23.2%
CC(C)(C)[Si](C)(C)c1c2c(nc3ccc(OCc4ccccc4)cc13)-c1cccc(=O)n1C2	5.01 µM (active)	–
Cc1ccc(C)c(C(=N)c2ccccc2Cc2ccccc2)c1	–	-6.82% [at 2.29 µM]
CNNCc1ccc(C(=O)NC(C)C)cc1	1.58 µM (active)	–
O=C(N/N=C\c1ccc(Sc2ccccn2)o1)c1cccc(Br)c1	15.8 µM (active)	–
O=C(NCC1CCCO1)C(c1cccnc1)N(C(=O)Cc1cccs1)c1cccnc1 (centres undefined)	–	3.77%

SMILES	AC50	activity, negative = inhibition
CC(=O)c1cc(CC=C(C)C)c(O)cc1O	3.55 µM (active)	–
CCc1ccc(OCC(=O)NNC(=O)CSc2ncnc3sc(C)c(C)c23)cc1	–	-21.4%
C[N+]1(C)CCC(OC(=O)C(c2ccccc2)c2ccccc2)CC1	–	7.34%
FC(F)(F)c1ccccc1-c1cc(NCc2ccccc2)ncn1	12.6 µM (active)	–
CCOc1c2ccc(C(=O)NCc3ccco3)cc2nn1CC	2.51 µM (active)	–
CCOC(=O)Cn1nc(C)n(-c2ccc(C)cc2)c1=O	–	-15.3%
NCCNS(=O)(=O)c1cccc2cnccc12	–	-8.71%
CS(=O)(=O)N1CCC2(CC1)CN(Cc1cc(C(F)(F)F)cc(C(F)(F)F)c1)C2	–	1.68%
S=C(NCc1ccco1)N1CCN(C(c2ccccc2)c2ccccc2)CC1	–	4.67%
N[C@@H](Cc1ccnnc1)C(=O)O	–	-10.6% [at 2.29 µM]
C/C(=N\NC(=O)c1[nH]c2c([N+](=O)[O-])cc(C)cc2c1-c1ccccc1)c1cccnc1	1.26 µM (active)	–
CN(C)c1nccc(N(Cc2ccccc2)Cc2ccccc2)c1C#N	11.2 µM (active)	–
O=c1oc2cc(N=Cc3ccc4c(c3)OCO4)ccc2c2ccccc12	0.00794 µM (active)	–
CC(=O)N1CCC2(CC1)CN(c1ccccn1)C2	–	6.5%
CN(C)S(=O)(=O)Oc1ccc(Cl)cc1C(=O)Nc1cccc(C(F)(F)F)c1	7.08 µM (active)	–
COc1ccc(C(=O)c2ccccc2)cc1Br	10 µM (active)	–
O=S(=O)(c1ccccc1)N1CCC[C@@]2(CCN(Cc3nccs3)C2)C1	15.8 µM (active)	–
COC(=O)CCSc1cc([N+](=O)[O-])cc2c1c(C1OCCS1)nn2-c1ccccc1 (centres undefined)	28.2 µM (active)	–
CCOC(=O)CCN1C(=O)[C@H]2[C@H]3[C@H](O)[C@H](O)C/C(=N/OCC(C)C)[C@H]3CC[C@@H]2C1=O	–	-11.8% [at 11.4 µM]
CO/N=C\[C@@H](C)[C@H](OCc1ccccc1)C(C)C	–	-4.31% [at 11.4 µM]
